Source: PubChem BioAssay (Tox21)
Where “and” joins values, the source holds several entries; their conditions need not be identical. Equal values may be shown once. Results filed as inconclusive are left out. A call without a number means that no potency is given here. The source holds several records for some structures; these can differ, active in one and inactive in another. Calls of active or inactive are those of the source. Unless noted, calls follow the shape of the dose curve; as a rule, active = well fitted curve in the direction sought with a large enough effect in the repeat runs; inconclusive = weak or mixed curves; inactive = no such curve, though single readings can be large; an effect the other way counts as inactive or inconclusive.

How the values were obtained:
[1] = target: Aryl hydrocarbon receptor (Homo sapiens) (UniProt P35869); test: qHTS assay to identify small molecule that activate the aryl hydrocarbon receptor (AhR) signaling pathway (AID 743085); settings: HepG2 AhR-luc (HG2L7.5c1), luciferase, 24 h; series mostly up to 70.3 µM; also: nearly all actives have a fitted effect of over 15% in size;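 as to activation: HG2L7.5c1 human HepG2 liver cells with stably integrated DRE-driven firefly reporter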
Outline: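 Compounds were tested in HepG2 hepatocellular carcinoma cells harbouring a stably integrated luciferase gene under control of 20 DREs. Increased reporter signal after 24 h treatment at 37C was taken as AhR activation.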

[2] = qHTS assay to identify small molecule that activate the aryl hydrocarbon receptor (AhR) signaling pathway - cell viability counter screen (AID 743086); settings: HepG2-AhR-luc viability, CellTiter-Fluor, 24 h; series mostly up to 70.3 µM; also: nearly all actives have a fitted effect of over 45% in size
Outline: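 Cytotoxicity counter screen: CellTiter-Fluor signal (30 min, 37 C) in 4000 HepG2 cells/well carrying the DRE-luciferase reporter, following 24 h compound exposure at 37 C.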

[3] = qHTS assay to identify small molecule antagonists of the peroxisome proliferator-activated receptor gamma (PPARg) signaling pathway - cell viability counter screen (AID 743194); settings: PPARg-bla HEK293H viability, CellTiter-Glo luminescence, 17 h; Potency: co-treated with 50 nM rosiglitazone unless noted; series mostly up to 62.6 µM; also: nearly all actives have a fitted effect of over 55% in size
Outline: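 Viability was measured as CellTiter-Glo luminescence in GeneBLAzer PPARg UAS-bla HEK293H cells. These cells had been exposed 17 h at 37 C to compounds together with rosiglitazone at 50 nM final, with the beta-lactamase readout taken in the same wells.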

[4] = qHTS assay for small molecule agonists of the antioxidant response element (ARE) signaling pathway - cell viability counter screen (AID 743203; calls by dose curve; also: nearly all actives have a fitted effect of over 55% in size); settings: ARE-bla HepG2 viability, CellTiter-Glo luminescence, 16 h; series mostly up to 73.3 µM
Outline: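 Following 16 hrs of compound treatment at 37C, HepG2 cells with an ARE-controlled beta-lactamase gene were lysed with CellTiter-Glo. Luminescence was read after 30 min at room temperature.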

[5] = qHTS assay for small molecule activators of the heat shock response signaling pathway - cell viability counter screen (AID 743209); settings: HSE-bla HeLa viability, CellTiter-Glo luminescence, 5 h; series mostly up to 62.6 µM; also: nearly all actives have a fitted effect of over 50% in size
Outline: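 Readout: CellTiter-Glo luminescence, 30 min at room temperature. System: HSE-bla HeLa cells, 1500/well, plated overnight. Treatment: compounds in DMSO, 5 h at 37 C.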

[6] = qHTS assay to identify small molecule agonists of the peroxisome proliferator-activated receptor delta (PPARd) signaling pathway - cell viability counter screen (AID 743211); settings: PPARd-bla HEK293H viability, CellTiter-Glo luminescence, 17 h; series mostly up to 62.6 µM; also: nearly all actives have a fitted effect of over 55% in size
Outline: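 Counter screen for cytotoxicity run in parallel with the PPARd reporter screen. Beta-lactamase reporter HEK293H cells exposed to compounds 17 h; ATP-based CellTiter-Glo luminescence quantified viability.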

[7] = qHTS assay for small molecule agonists of the antioxidant response element (ARE) signaling pathway (AID 743202; active = well fitted activation curve with a large enough effect in the signal ratio in the repeat runs, not every such curve was filed as active; the % refers to the signal ratio); settings: HepG2 ARE-bla reporter, beta-lactamase FRET, 16 h; series mostly up to 73.3 µM
Outline: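 Quantitative high-throughput format in HepG2 cells bearing an integrated ARE-beta-lactamase reporter. Compound exposure lasted 16 h at 37 C, and fluorescence was read 2 h after adding LiveBLAzer B/G substrate at room temperature.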

[8] = qHTS assay for small molecule activators of the heat shock response signaling pathway (AID 743210; active = well fitted activation curve with a large enough effect in the signal ratio in the repeat runs, with a control signal flat, not every such curve was filed as active; the % refers to the signal ratio;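 as to activation: HeLa cells with beta-lactamase reporter driven by heat shock elements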); settings: HeLa HSE-bla reporter, beta-lactamase ratio, 5 h; series mostly up to 62.6 µM
Outline: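 HeLa HSE-bla cells, overnight plating; cpd in DMSO 5 h, 37 C; LiveBLAzer B/G FRET substrate 2.5 h RT; fluorescence intensity read.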
Potency is read from the fitted curve at half-maximal effect.

Aryl hydrocarbon receptor (Homo sapiens), sequence (P35869 whole entry, looked up): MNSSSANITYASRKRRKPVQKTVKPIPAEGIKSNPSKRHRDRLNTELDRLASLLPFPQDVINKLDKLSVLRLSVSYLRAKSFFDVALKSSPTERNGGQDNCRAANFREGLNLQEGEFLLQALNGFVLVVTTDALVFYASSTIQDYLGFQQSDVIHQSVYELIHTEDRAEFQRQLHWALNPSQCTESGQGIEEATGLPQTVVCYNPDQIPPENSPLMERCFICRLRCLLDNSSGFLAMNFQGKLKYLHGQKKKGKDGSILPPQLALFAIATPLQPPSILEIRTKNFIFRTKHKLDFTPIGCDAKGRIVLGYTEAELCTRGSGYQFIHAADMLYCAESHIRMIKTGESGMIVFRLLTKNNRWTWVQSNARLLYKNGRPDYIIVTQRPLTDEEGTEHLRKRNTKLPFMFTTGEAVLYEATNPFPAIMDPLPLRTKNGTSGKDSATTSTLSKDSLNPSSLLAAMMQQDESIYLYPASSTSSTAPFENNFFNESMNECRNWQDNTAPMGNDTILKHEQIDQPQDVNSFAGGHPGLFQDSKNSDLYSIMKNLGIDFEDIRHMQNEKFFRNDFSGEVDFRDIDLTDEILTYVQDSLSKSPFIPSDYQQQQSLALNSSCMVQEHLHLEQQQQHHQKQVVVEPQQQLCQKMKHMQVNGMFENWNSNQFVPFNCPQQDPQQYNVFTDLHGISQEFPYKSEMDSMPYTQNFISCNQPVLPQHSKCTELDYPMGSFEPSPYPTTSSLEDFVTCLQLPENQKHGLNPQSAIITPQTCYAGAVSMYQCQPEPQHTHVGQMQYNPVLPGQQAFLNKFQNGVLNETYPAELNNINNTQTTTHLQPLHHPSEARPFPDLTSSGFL

Structure (SMILES)	Potency [1]	Potency [2]	Potency [3]	Potency [4]	Potency [5]	Potency [6]	Potency [7]	Potency [8]
CCCCCCCCCCCCCCCC[N+](C)(C)C	inactive	inactive and 68.6 µM (active)	18.8 µM (active) and 29.8 µM (active)	29.5 µM (active) and 24.3 µM (active) and 29.8 µM (active)	21.1 µM (active) and 43.6 µM (active)	16.8 µM (active) and 38.9 µM (active) and 23.7 µM (active)		
CC[C@H]1C[C@@H]2C[C@H]3c4[nH]c5ccc(OC)cc5c4CCN(C2)[C@@H]13	8.49 µM (active)	inactive	inactive	inactive	inactive	60.1 µM (active)	inactive	45.9 µM (active)
CN(C)C(=S)[S-].CN(C)C(=S)[S-].[Cu+2]	inactive	8.36 µM (active)	2.12 µM (active)			0.946 µM (active)	1.49 µM (active)	
CCCCCCCCCC[N+](C)(C)CCCCCCCCCC	inactive	inactive	15.5 µM (active)	43.3 µM (active)	34.7 µM (active)	21.9 µM (active)		
CCCCCCCCCCCCCC[P+](CCCCCC)(CCCCCC)CCCCCC (tested in a mixture with another compound)	inactive	27.3 µM (active)	0.49 µM (active)	10.9 µM (active)	3.47 µM (active)	2.46 µM (active)		
O=[N+]([O-])c1cc(C(F)(F)F)c(Cl)c([N+](=O)[O-])c1Cl	inactive	54.5 µM (active)	2.45 µM (active)	1.72 µM (active)	2.19 µM (active)	11 µM (active)		
C=CC(=O)OCC(COC(=O)C=C)(COC(=O)C=C)COC(=O)C=C	inactive	19.3 µM (active)	6.92 µM (active)	43.3 µM (active)	2.45 µM (active)	6.92 µM (active)		
CCCOCC(=Nc1ccc(Cl)cc1C(F)(F)F)n1ccnc1	inactive	54.4 µM (active)	11 µM (active)		12.3 µM (active)			
O=C/C(Cl)=C(/Cl)C(=O)O	inactive	inactive	inactive	inactive	38.9 µM (active)	inactive	38.5 µM (active) and 27.3 µM (active)	
CCN(CC)C(=S)[S-].CCN(CC)C(=S)[S-].[Zn+2]	inactive	inactive	2.17 µM (active)	3.82 µM (active)		0.545 µM (active)		
O=[N+]([O-])c1ccc2ccc3cccc4ccc1c2c34	inactive	inactive	inactive	inactive	inactive	inactive		inactive
CC[C@H](C)[C@H]1O[C@]2(C=C[C@@H]1C)C[C@@H]1C[C@@H](C/C=C(\C)[C@@H](O[C@H]3C[C@H](OC)[C@@H](O[C@H]4C[C@H](OC)[C@@H](O)[C@H](C)O4)[C@H](C)O3)[C@@H](C)/C=C/C=C3\CO[C@@H]4[C@H](O)C(C)=C[C@@H](C(=O)O1)[C@]34O)O2	inactive	inactive and 11.4 µM (active)	9.15 µM (active)	11.4 µM (active)	12.9 µM (active)	11.5 µM (active)		inactive
CCCSP(=O)(OCC)SCCC	inactive	inactive			inactive			inactive
CN(C)c1ccc(N=Nc2ccccc2)cc1	27.3 µM (active)		inactive	inactive	inactive	inactive	8.64 µM (active)	
ClCc1ccc(Cl)cc1Cl	inactive	inactive		inactive	inactive	inactive		inactive
O=[N+]([O-])c1c2ccccc2cc2ccccc12	15.8 µM (active)	inactive			inactive		21.4 µM (active)	
CCOCn1c(-c2ccc(Cl)cc2)c(C#N)c(Br)c1C(F)(F)F	inactive		1.95 µM (active)			19.5 µM (active)		
N#C/C=C/C#N	inactive	inactive		inactive	inactive			
